Experimental data reported in PubChem BioAssay AID686977 (Southern Research Specialized Biocontainment Screening …, 2013).
Out of some 9,400 compounds screened, fewer than 10 were called active. Not shown: some 5% with an inconclusive outcome. The rule behind the calls is not given here. These entries were drawn from the full list. Results with a measured potency or affinity are listed apart.

experiment: Vibrio cholerae quorum sensing activators, luminescence (AID 686977); conditions: V. cholerae quorum sensing reporter, 6 h, active compounds read high; dose 50, dose unit µM unless noted

Structure (SMILES) | luminescence
Cc1ccc(C(=O)c2ccc([N+](=O)[O-])cc2)cc1C | 40 (inactive)
COC(=O)c1c(NC(=O)C2CC2)sc2c1CCCC2 | 40 (inactive)
CS(=O)(=O)N(CC(=O)NCCC1=CCCCC1)C1CCCCC1 | 40 (inactive)
O=C(CSc1nnc(C2CC2)n1Cc1ccccc1)c1cc2ccccc2o1 | 80 (inactive)
COc1ccc(NC(=O)CSc2nc(O)cc(=O)n2C)cc1 | 0 (inactive)
COc1cc(NC(=O)Cn2nc(C(F)(F)F)c3c2CCCC3)cc(OC)c1OC | 280 (inactive)
CCOCCCN(Cc1ccco1)C(=O)c1cc2c(=O)[nH]c3ccc(C)cc3c2s1 | 0 (inactive)
COc1cccc(-c2nc(CS(=O)CC(=O)NCc3ccccc3Cl)c(C)o2)c1 (stereo not drawn) | 0 (inactive)
COC(=O)c1ccccc1NC(=O)C1CC(=O)N(c2ccccc2)C1 (stereo not drawn) | 0 (inactive)
CCOC(=O)Cc1csc(-n2sc3ccccc3c2=O)n1 | 0 (inactive)
O=C(NC1CCCc2ccccc21)C1CCN(C(=O)c2sccc2-n2cccc2)CC1 (stereo not drawn) | 40 (inactive)
COC(=O)[C@H](C)NC(=O)Nc1cccc(C)c1 | 0 (inactive)
CNC(=O)NC(=O)CSc1ncc(C(F)(F)F)cc1Cl | 0 (inactive)
N#Cc1ccccc1OCC(=O)NC(N)=O | 0 (inactive)
Cc1cc(NS(=O)(=O)c2ccc(NC(=O)C(C(C)C)N3C(=O)c4ccccc4C3=O)cc2)nc(C)n1 (stereo not drawn) | 0 (inactive)
CCOC(=O)COc1cccc2c(=O)n(CC(=O)N3CCc4ccccc43)ccc12 | 0 (inactive)
Cn1c(=O)c2c(nc(N3CCCCCC3)n2CCSc2nc3ccccc3o2)n(C)c1=O | 0 (inactive)
O=C(Nc1ccc(Br)cc1F)C1CCCN(S(=O)(=O)c2cnc[nH]2)C1 (stereo not drawn) | 0 (inactive)
O=C(Nc1nccs1)c1nc(-c2ccccc2)n(-c2ccccc2)n1 | 280 (inactive)
Cc1csc2nc(CNC(=O)C3CC=CCC3C(=O)O)cn12 (stereo not drawn) | 0 (inactive)
COC(=O)c1ccccc1NC(=O)Nc1nnc(N2CCC(C)CC2)s1 | 0 (inactive)

Structure (SMILES) | luminescence
CC(=O)Nc1nnc(-c2ccc(Cl)s2)o1 | 0 (inactive)
CCOC(=O)N1CCN(C(=O)C2CCCN(S(=O)(=O)c3cccnc3)C2)CC1 (stereo not drawn) | 0 (inactive)
Cc1cccc(C)c1NC(=O)c1sccc1SCc1cccc(C(F)(F)F)c1 | 40 (inactive)
O=C(CCc1ccccc1)Nc1ccc(F)cc1F | 40 (inactive)
COC(=O)c1cc(COc2ccc3c4c(c(=O)oc3c2)CCCC4)c(C)o1 | 0 (inactive)
COc1ccc(OC)c(NC(=O)c2cn(C)c(=O)c3cc(OC)c(OC)cc23)c1 | 0 (inactive)
CC1(C)CC(=O)c2cc(OCC(=O)N3CCOCC3)ccc2O1 | 40 (inactive)
CC(C)C(NC(=O)c1cccs1)c1nnc(SCC(=O)Nc2nccs2)n1C (stereo not drawn) | 40 (inactive)
COC(=O)c1nn(-c2ccccc2)c(Cl)c1/C=N/OCc1ccc(Cl)cc1Cl | 40 (inactive)
CC(C)CC(=O)Nc1ccc(S(=O)(=O)NCc2ccco2)cc1 | 0 (inactive)
CCOC(=O)C(C)Sc1nnc(Cc2cc(=O)[nH]c(=O)[nH]2)n1-c1ccc(OCC)cc1 (stereo not drawn) | 0 (inactive)
CC1CCCCC1NC(=O)c1ccc(CNc2c(N3CCCC3)c(=O)c2=O)cc1 (stereo not drawn) | 0 (inactive)
Cc1cnc(C(=O)Nc2cccc3cccnc23)cn1 | 40 (inactive)
CN1CCN(c2cc3c(c4c2[nH]c2ccccc24)C(=O)CC(C)(C)C3)CC1 | 40 (inactive)
Cc1cc(C(=O)CSc2nnc(-c3ccc(F)cc3)o2)c(C)n1CC1CCCO1 (stereo not drawn) | 0 (inactive)
CCOC(=O)/C(C#N)=C\c1ccc(N2CCN(C)CC2)cc1 | 0 (inactive)
CCOC(=O)C1CCN(C(=O)C2CCN(S(=O)(=O)c3cccc4cccnc34)CC2)CC1 | 0 (inactive)
Cc1n[nH]c(=S)c2nn(-c3ccccc3F)c(C)c12 | 0 (inactive)
Cn1c(C(=O)N2CCN(Cc3ccc4c(c3)OCO4)CC2)cc2c(=O)n(C)c3ccccc3c21 | 0 (inactive)
CCC(Cc1ccccc1)NC(=O)CN1C(=O)CSc2ncccc21 (stereo not drawn) | 0 (inactive)
OCCN1CCN(c2ncnc3ccc(Br)cc23)CC1 | 200 (inactive)

Structure (SMILES) | luminescence
CC1=CC(C)(C)N(S(=O)(=O)c2ccc(F)cc2)c2ccccc21 | 0 (inactive)
COc1ccc(C(=O)Nc2cc3c(cc2C#N)OCO3)cc1S(=O)(=O)NCc1ccco1 | 0 (inactive)
CCOC(=O)c1c(C)nc2ccccc2c1C | 40 (inactive)
CCc1nn(CC(=O)NCCCN2CCc3ccccc3C2)c(=O)c2cc3sccc3n12 | 0 (inactive)
COc1ccc(-n2nnnc2SCC#CCO)cc1 | 0 (inactive)
Cc1nnc(SCC(=O)NCc2ccco2)n1Cc1ccccc1 | 0 (inactive)
CC(C)OC(=O)CSc1nnc(-c2ccccc2)n1N | 40 (inactive)
O=c1c2ccccc2nnn1CSc1nnc(-c2cccnc2)n1-c1ccccc1F | 0 (inactive)
O=[N+]([O-])c1cc(-c2cnc3ccccc3n2)ccc1Oc1ccc(F)cc1 | 40 (inactive)
Cc1ccc(CN(C)C(=O)C2CCCN2C(=O)c2cccs2)o1 (stereo not drawn) | 320 (inactive)
CCn1cc(S(=O)(=O)CC(=O)Nc2cc(C)on2)c2ccccc21 | 0 (inactive)
CCCCN(C(=O)c1cnc2n(c1=O)CCS2)c1ccccc1 | 0 (inactive)
CCc1nc2c(cnn2-c2ccc(F)cc2)c(=O)n1-c1ccc(N2CCC(C)CC2)cc1 | 0 (inactive)
O=C(NCC(c1cccnc1)N1CCN(c2ccccc2F)CC1)c1ccco1 (stereo not drawn) | 0 (inactive)
CCC(C)NC(=O)CS(=O)Cc1nc(-c2cccc(OC)c2)oc1C (stereo not drawn) | 40 (inactive)
Cc1ccc(-c2nnc(SCc3nc(N)nc(Nc4ccccc4C)n3)n2N)cc1 | 0 (inactive)
O=C(NCc1ccco1)c1nnc(Cc2ccc(Cl)cc2)o1 | 0 (inactive)
CCOC(=O)C1=C(c2ccccc2)O/C(=C(\C(=O)OC)C(F)(F)F)S1 | 40 (inactive)
COc1ccc(C2N(C(=O)CN3CCOCC3)CCN2S(=O)(=O)c2ccccc2)cc1 (stereo not drawn) | 0 (inactive)
Cc1cccc(N2CCN(C(=O)CN3CCOc4ccccc43)CC2C)c1 (stereo not drawn) | 0 (inactive)
Cc1onc(-c2ccccc2Cl)c1C(=O)Nc1cccc(-c2nc3ncccn3c2C)c1 | 40 (inactive)
